Data from PubChem BioAssay (Tox21).
Where “and” joins values, the source holds several entries; their conditions need not be identical. Equal entries are not always repeated. Inconclusive results are not listed. Entries that show only a call come without a potency. Some compounds were tested as several samples or in several runs, with calls that do not always agree. Calls of active or inactive are those of the source. Unless noted, calls follow the shape of the dose curve; as a rule, active = well fitted curve in the direction sought with a large enough effect in the repeat runs; inconclusive = weak or mixed curves; inactive = no such curve, though single readings can be large; an effect the other way counts as inactive or inconclusive.

What was measured:
[1] = qHTS assay to identify small molecule antagonists of the estrogen related receptor (ERR) signaling pathway from Tox21 library (AID 1224848); also: nearly all actives have a fitted effect of over 50% in size; also: potency is read from the fitted curve at half-maximal effect
Summary of the method: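 Tox21 10K compounds in DMSO tested for ERR pathway antagonism in NTP's ERR cell line; 18 h, 37 C exposure; ONE-Glo luminescence.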

[2] = qHTS assay to identify small molecule agonists of the estrogen related receptor (ERR) signaling pathway from Tox21 library (AID 1224849; calls by dose curve; also: nearly all actives have a fitted effect of over 15% in size); conditions: ERR reporter cell line, ONE-Glo luciferase, 18 h
Summary of the method: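 Tox21 compounds tested for ERR agonism in an NTP reporter cell line: 18 h treatment at 37 C, then ONE-Glo luminescence.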

[3] = qHTS RealTime-Glo MT Cell Viability Assay in HepG2 cells - 24 hour (AID 1224867); also: nearly all actives have a fitted effect of over 50% in size
Summary of the method: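 Cell number in HepG2 cultures estimated from NanoLuc luminescence generated by metabolic reduction of a prosubstrate by living cells. The homogeneous, nonlytic format allowed repeated reads at 0, 8, 16, 24, 32 and 40 h of compound exposure.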

[4] = qHTS RealTime-Glo MT Cell Viability Assay in HEK293 cells - 32 hour (AID 1224868); also: nearly all actives have a fitted effect of over 50% in size; also: potency is read from the fitted curve at half-maximal effect
Summary of the method: (§1)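 Homogeneous bioluminescent viability format in HEK293 cells (600 cells/well). Following 5 h at 37 C/5% CO2, 23 nL compound was pintooled; the signal was measured repeatedly during 40 h incubation.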

[5] = A CellTox Green Cytotoxicity Assay to monitor cytotoxicity in HEK293 cells - 0 hour (AID 1224869); also: nearly all actives have a fitted effect of over 50% in size
Summary of the method: (§2)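 Tox21 screen in HEK293: membrane-impermeant cyanine dye fluoresces on binding dead-cell DNA; compound pinned 5 h post-seeding, plates held at 37 C, signal read repeatedly through 40 h.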

[6] = qHTS RealTime-Glo MT Cell Viability Assay in HepG2 cells - 40 hour (AID 1224870); also: nearly all actives have a fitted effect of over 50% in size
Summary of the method: (§3)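 HepG2 cells mixed with RealTime-Glo MT reagents (NanoLuc plus cell-permeant prosubstrate) were seeded at 600 cells/well, incubated 5 h at 37 C/5% CO2, then pinned with compounds in DMSO; nonlytic luminescence tracked viability during 40 h treatment.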

[7] = A CellTox Green Cytotoxicity Assay to monitor cytotoxicity in HEK293 cells - 40 hour (AID 1224871); also: nearly all actives have a fitted effect of over 45% in size
Summary of the method: as §2

[8] = qHTS RealTime-Glo MT Cell Viability Assay in HEK293 cells - 16 hour (AID 1224872)
Summary of the method: as §1

[9] = qHTS RealTime-Glo MT Cell Viability Assay in HepG2 cells - 8 hour (AID 1224873); also: nearly all actives have a fitted effect of over 55% in size
Summary of the method: as §3

[10] = qHTS RealTime-Glo MT Cell Viability Assay in HEK293 cells - 40 hour (AID 1224874); conditions: RealTime-Glo luminescence; max response: stronger effect = lower value; also: nearly all actives have a fitted effect of over 50% in size; also: potency is read from the fitted curve at half-maximal effect
Summary of the method: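 HEK293 + NanoLuc + prosubstrate, 600 cells/well; 5 h, 37 C/5% CO2; compound 23 nL in DMSO by pintool; 37 C; luminescence read at 0, 8, 16, 24, 32 and 40 h time points.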

CCc1cccc(C)c1N(C(=O)CCl)C(C)COC (stereo not drawn)
Potency [1]: 51.3 µM (active) and 54.5 µM (active)
activity change, positive = activation ([2]; at 92.4 µM (top of the series)): -45.5% (inactive) and -42% (inactive)
outcome [3]: inactive
Potency [4]: inactive
Potency [5]: inactive
outcome [6]: inactive
Potency [7]: inactive
outcome [8]: inactive
outcome [9]: inactive
max response [10]: -0.256% (inactive) and -7.36% (inactive)

Clc1cccc(Cl)c1Cl
Potency [1]: inactive
activity change, positive = activation ([2]; at 92.4 µM (top of the series)): 0.683% (inactive)
outcome [3]: inactive
Potency [4]: inactive
Potency [5]: inactive
outcome [6]: inactive
Potency [7]: inactive
outcome [9]: inactive

CC(C)C1(C)N=C(c2nc3ccccc3cc2C(=O)O)NC1=O (stereo not drawn)
Potency [1]: inactive
activity change, positive = activation ([2]; at 92.4 µM (top of the series)): 3.26% (inactive) and 5.33% (inactive)
outcome [3]: inactive
Potency [4]: inactive
Potency [5]: inactive
outcome [6]: inactive
Potency [7]: inactive
outcome [8]: inactive
outcome [9]: inactive

CC1OC(C)OC(C)O1 (stereo not drawn)
Potency [1]: inactive
activity change, positive = activation ([2]; at 42.5 µM (top of the series)): 4.56% (inactive)
activity change, positive = activation ([2]; at 92.4 µM (top of the series)): 4.37% (inactive)
outcome [3]: inactive
Potency [4]: inactive
Potency [5]: inactive
outcome [6]: inactive
Potency [7]: inactive
outcome [8]: inactive
outcome [9]: inactive
max response [10]: 8.31% (inactive) and 5.6% (inactive)

CCC(C)(CC)c1cc(NC(=O)c2c(OC)cccc2OC)on1
Potency [1]: 54.6 µM (active) and 46.7 µM (active)
activity change, positive = activation ([2]; at 92.4 µM (top of the series)): -45.6% (inactive) and -38.5% (inactive)
outcome [3]: inactive
Potency [4]: inactive
Potency [5]: inactive
outcome [6]: inactive
Potency [7]: inactive
outcome [8]: inactive
outcome [9]: inactive

CN(N=O)c1ccccc1
Potency [1]: inactive
activity change, positive = activation ([2]; at 92.4 µM (top of the series)): 0% (inactive) and 7.25% (inactive)
outcome [3]: inactive
Potency [4]: inactive
Potency [5]: inactive
outcome [6]: inactive
Potency [7]: inactive
outcome [9]: inactive
max response [10]: 9.26% (inactive) and 4.33% (inactive)

Cc1cccc([N+](=O)[O-])c1
Potency [1]: inactive
activity change, positive = activation ([2]; at 92.4 µM (top of the series)): 5.45% (inactive) and 0.517% (inactive)
outcome [3]: inactive
Potency [4]: inactive
Potency [5]: inactive
outcome [6]: inactive
Potency [7]: inactive
outcome [8]: inactive
outcome [9]: inactive

CC(C)(C)C(O)(CCc1ccc(Cl)cc1)Cn1cncn1 (stereo not drawn)
Potency [1]: 61.9 µM (active) and 61.1 µM (active)
activity change, positive = activation ([2]; at 92.4 µM (top of the series)): -48.6% (inactive) and -40.4% (inactive)
outcome [3]: inactive
Potency [4]: 49.6 µM (active) and 49 µM (active)
Potency [5]: inactive
outcome [6]: inactive
Potency [7]: inactive
outcome [9]: inactive

CN=C=S
Potency [1]: inactive
activity change, positive = activation ([2]; at 92.4 µM (top of the series)): 0.382% (inactive) and 8.43% (inactive)
outcome [3]: inactive
Potency [4]: inactive
Potency [5]: inactive
outcome [6]: inactive
Potency [7]: inactive
outcome [9]: inactive

CCCCOC(=O)c1ccccc1C(=O)OCCCC
Potency [1]: inactive
activity change, positive = activation ([2]; at 92.4 µM (top of the series)): -4.86% (inactive) and -5.73% (inactive)
outcome [3]: inactive
Potency [4]: inactive
Potency [5]: inactive
outcome [6]: inactive
Potency [7]: inactive
outcome [8]: inactive
outcome [9]: inactive

CC(C)(C)OOC(C)(C)C
Potency [1]: inactive
activity change, positive = activation ([2]; at 42.5 µM (top of the series)): 6.85% (inactive)
activity change, positive = activation ([2]; at 92.4 µM (top of the series)): -1.09% (inactive)
outcome [3]: inactive
Potency [4]: inactive
Potency [5]: inactive
outcome [6]: inactive
Potency [7]: inactive
outcome [8]: inactive
outcome [9]: inactive
max response [10]: 1.79% (inactive) and 12.3% (inactive)

COc1ccc2c3c1O[C@H]1[C@@H](O)C=C[C@H]4[C@@H](C2)N(C)CC[C@@]341
Potency [1]: 26.9 µM (active) and inactive
activity change, positive = activation ([2]; at 92.4 µM (top of the series)): -50.6% (inactive) and -3.7% (inactive)
outcome [3]: inactive
Potency [4]: 43 µM (active) and inactive
Potency [5]: inactive
outcome [6]: inactive
Potency [7]: inactive
outcome [8]: inactive
outcome [9]: inactive
Potency [10]: 24.2 µM (active)
max response [10]: 0.391% (inactive)

COCCl
Potency [1]: inactive
activity change, positive = activation ([2]; at 42.5 µM (top of the series)): 1.1% (inactive)
activity change, positive = activation ([2]; at 92.4 µM (top of the series)): -18.8% (inactive)
outcome [3]: inactive
Potency [4]: inactive
Potency [5]: inactive
outcome [6]: inactive
Potency [7]: inactive
outcome [8]: inactive
outcome [9]: inactive
max response [10]: -4.66% (inactive) and 2.93% (inactive)

Nc1ccccc1C(=O)O
Potency [1]: inactive
activity change, positive = activation ([2]; at 42.5 µM (top of the series)): 5.44% (inactive)
activity change, positive = activation ([2]; at 92.4 µM (top of the series)): 6.82% (inactive)
outcome [3]: inactive
Potency [4]: inactive
Potency [5]: inactive
outcome [6]: inactive
Potency [7]: inactive
outcome [8]: inactive
outcome [9]: inactive
max response [10]: 10.4% (inactive) and 8.34% (inactive)

O=[N+]([O-])c1ccccc1
Potency [1]: inactive
activity change, positive = activation ([2]; at 92.4 µM (top of the series)): 8.72% (inactive) and 8.25% (inactive)
outcome [3]: inactive
Potency [4]: inactive
Potency [5]: inactive
outcome [6]: inactive
Potency [7]: inactive
outcome [9]: inactive
max response [10]: 6.12% (inactive) and 17.8% (inactive)

c1ccc2c(c1)Oc1ccccc1O2
outcome [3]: inactive
Potency [4]: inactive
Potency [5]: inactive
outcome [6]: inactive
Potency [7]: inactive
outcome [8]: inactive
outcome [9]: inactive

O=C(NC(=O)c1c(F)cccc1F)Nc1cc(Cl)c(OC(F)(F)C(F)C(F)(F)F)cc1Cl (stereo not drawn)
activity change, positive = activation ([2]; at 42.5 µM (top of the series)): -26% (inactive)
activity change, positive = activation ([2]; at 92.4 µM (top of the series)): -26.5% (inactive)
outcome [3]: inactive
Potency [4]: 12.3 µM (active) and inactive
Potency [5]: inactive
outcome [6]: inactive
Potency [7]: inactive
outcome [9]: inactive

CC(C)(C)OOC(=O)c1ccccc1
outcome [3]: inactive
Potency [4]: inactive
Potency [5]: inactive
outcome [6]: inactive
Potency [7]: inactive
outcome [8]: inactive
outcome [9]: inactive
max response [10]: -10.9% (inactive) and 1.81% (inactive)

O=NN1CCCCCCC1
outcome [3]: inactive
Potency [4]: inactive
Potency [5]: inactive
outcome [6]: inactive
Potency [7]: inactive
outcome [8]: inactive
outcome [9]: inactive

C[C@]12CC[C@H]3[C@@H](CC[C@@]45O[C@@H]4C(O)=C(C#N)C[C@]35C)[C@@H]1CC[C@@H]2O
outcome [3]: inactive
Potency [4]: inactive
Potency [5]: inactive
outcome [6]: inactive
Potency [7]: inactive
outcome [8]: inactive
outcome [9]: inactive
max response [10]: 27.1% (inactive) and 19.8% (inactive)

Cc1ccc(N)cc1Cl
outcome [3]: inactive
Potency [4]: inactive
Potency [5]: inactive
outcome [6]: inactive
Potency [7]: inactive
outcome [8]: inactive
outcome [9]: inactive
